The list is not random: actives were taken first. Their share in the collection is about 2.1%.
aSyn rescue – inhibitors of alpha-synuclein toxicity in yeast; 0.14% of 370,000 active; Potency, µM (top dose mostly 46.1 µM), for the others: at the top dose growth rescue (activation), most hits filed as activators; AID 652106; Yeast expressing alpha-synuclein, growth rescue, BacTiter-Glo, 24 h; note: % of control where 0% means no effect; nearly all actives have a fitted effect of over 65% in size
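Galactose-induced alpha-syn yeast (OD600=0.02, raffinose-pregrown) + pinned cpd, 24 hr, 30 deg C; growth by BacTiter-Glo luminescence. Growth restoration scores as activation.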
Abeta rescue – compounds reversing amyloid beta toxicity in yeast; yeast expressing A-beta42, growth rescue, OD600, 48 h; response scale: 0% DMSO, 100% iron-clioquinol control; Potency, µM (doses to about 46.1 µM), actives largely listed as activators; 0.063% of 410,000 active; AID 1347071; note: nearly all actives have a fitted effect of over 55% in size
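Yeast A-beta toxicity model in growth medium with pinned compounds, 48 h at 30 C; growth read as absorbance at 600 nm. Normalized to FeCl3/clioquinol equimolar mix (positive) and DMSO (negative).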
FUS yeast rescue – rescues growth of FUS-expressing yeast. S. cerevisiae FUS-expressing, growth rescue, OD600, 24 h. Potency, µM (doses to about 76.6 µM), usual class: activators. 0.24% of 390,000 active. AID 1347120;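 note: plate controls were DMSO vehicle for no effect and reference control for full effect; nearly all actives have a fitted effect of over 55% in size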
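Yeast FUS proteinopathy model; galactose-induced FUS (2%), starting OD 0.005. Cpds in dilution series, 24hr, 30C, 99% humidity. Abs 600 nm growth. Pos ctrl CP55940 (top 92uM final); neg ctrl DMSO.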
TDP43 rescue – inhibitors of TDP-43 toxicity in yeast | TDP-43 expressing yeast growth rescue, BacTiter-Glo, 24 h | Potency, µM (series often up to 46.1 µM), without a hit: at the top dose growth rescue (activation), usual class: activators | 1.8% of 410,000 active; note: % of control where 0% means no effect; nearly all actives have a fitted effect of over 50% in size
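Yeast expressing TDP-43 (pregrown in raffinose, seeded at OD600=0.02 in galactose medium) exposed to compounds 24 hr at 30 deg C. Growth read by BacTiter-Glo luminescence; rescue of toxicity appears as increased signal.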
Numbers without * were called inactive; i = inactive; ? = inconclusive; / = no result given; [ ] = remark or other dose. Calls come from the whole dose curve; as a rule, active = well fitted curve in the direction sought with a large enough effect; inconclusive = small, poorly fitted or top-dose-only effect, or another doubt; inactive = no such curve, though single readings can be large; an effect the other way counts as inactive or inconclusive. Potency is the fitted concentration of half-maximal effect.

SMILES | aSyn rescue | Abeta rescue | FUS yeast rescue | TDP43 rescue
CCN(CC)c1cc(C)nc2nc(-c3ccc(C)cc3)nn12 | / | i | i | 20µM*
Cc1ccc(C(=O)CCS(=O)(=O)c2ccc(Br)cc2)cc1 | 5% | i | i | -6%
O=C(Cc1ccc(-n2cccc2)cc1)N1CCN(c2ccccc2F)CC1 | 0% | i | / | 18µM*
O=C(CCS(=O)(=O)c1cccs1)Nc1ccc(C(=O)Nc2ccccc2F)cc1 | / | i | i | -6%
CC(C)CNc1cccc2c1S(=O)(=O)N(Cc1cn(Cc3cccc(F)c3)nn1)Cc1ccccc1O2 | / | / | i | /
OCC(O)C[n+]1cccc(Br)c1 (configuration not stated) | -1% | / | / | /
Cn1c(N)c(C(=O)COC(=O)C2CCCC2)c(=O)n(C)c1=O | -4% | i | i | -13%
Cc1c(NC(=O)C2CCCN(S(=O)(=O)c3c(C(C)C)cc(C(C)C)cc3C(C)C)C2)c(=O)n(-c2ccccc2)n1C (configuration not stated) | / | / | i | /
COc1ccc([C@H]2CC(=O)C=C(c3ccc(OC)c(OC)c3)C2)cc1 | 0% | i | i | 29%
c1ccc(-c2cc(CSc3nc4ccccc4[nH]3)on2)cc1 | 3% | i | i | 20µM*
O=C(CSc1nc2ccccc2n1Cc1ccccc1Cl)NN=C/C(Br)=C/c1ccccc1 | / | / | i | /
O=S(=O)(N[C@@H]1CCCC[C@H]1N1CCOCC1)c1ccc(Cl)cc1 | / | / | i | /
Cc1ccc(N2CC3=C(C2=O)C(c2ccc(Br)cc2)NC(=O)N3C)cc1 (configuration not stated) | -8% | i | i | 2%
Cc1cc(OCCCCN2C(=O)NC(C)(C)C2=O)cc(C)c1Cl | / | i | i | 18µM*
Cc1ccc(C(=O)NCc2ccc3c(c2)OCO3)cc1C | -1% | i | i | ?
Oc1c(C(c2ccccn2)N2CCC(Cc3ccccc3)CC2)cc(Cl)c2cccnc12 (configuration not stated) | -4% | i | 25µM* | 19%[9.22 µM]
CC(C)c1cnc2c(c1SCc1cccc(F)c1)c(=O)n(C)c(=O)n2C | / | i | i | ?
CC(=O)c1ccc(NC(=O)N2CCN(c3cccc(Cl)c3)CC2)cc1 | 3% | i | i | 13µM*
Brc1ccc(-c2nc(-c3ccncc3)no2)o1 | 3% | i | i | 13µM*
CCCC(=O)NC(=S)NNC(=O)c1ccc([N+](=O)[O-])cc1 | 20µM* | i | i | 15%
Cc1ccc2onc(CC(=O)N3CCN(c4ccc(F)cc4)CC3)c2c1 | / | i | i | 13µM*
COc1cccc(-n2cnnn2)c1 | 0% | i | i | 15%
COc1cc(C=O)ccc1OCCOCCOc1c(C)cc(Cl)cc1Cl | 23% | i[9.22 µM] | i | 22µM*
Cc1coc2cc3oc(=O)c(CCC(=O)N4CCCCC4)c(C)c3cc12 | / | i | i | 22µM*
CC(=O)c1sc(Nc2ccccc2)nc1C | 12% | i | i | 0%
SMILES | aSyn rescue | Abeta rescue | FUS yeast rescue | TDP43 rescue
Cc1oc2c(c1C(=O)NCc1ccccc1)CCCC2 | 11% | i | i | 11%
CCC1CCc2sc(C(=O)N(C)CC(=O)Nc3ccc(N4CCOCC4)cc3)cc2C1 (configuration not stated) | 6% | i | i | 8.9µM*
COCCNc1ncnc2c1c(-c1ccccc1)cn2-c1cccc(Cl)c1 | / | i | ? | 35µM*
O=C(C(=O)N1CCC(Cc2ccccc2)CC1)c1cccc(Br)c1 | 4% | i | i | -9%
COc1ccc(-n2c(=O)c(CCC(=O)N(C)Cc3ccccc3C)nc3ccccc32)cc1 | 0% | i | i | 0%
Cc1ccsc1-c1nc(CSCC(=O)N2CCN(c3ccccc3)CC2)c(C)o1 | 16% | i | i | 13µM*
COc1ccc(OC)c(NC(=O)C2Cc3ccccc3CN2S(=O)(=O)c2ccc(F)cc2)c1 (configuration not stated) | / | i | i | 0%
O=C(Cc1c(F)cccc1Cl)OCC(=O)N1CCc2ccccc21 | 7% | i | i | 11µM*
O=C(c1cc(-c2ccccc2)nc2ccccc12)N1CCc2ccccc2C1 | -16% | i | / | 25µM*
Cc1ccc2oc(/N=C(\N)NC(=O)C3CC3)nc2c1 | -28% | i | i | 20µM*
COc1ccc(S(=O)(=O)N(C)C[C@H]2Oc3ccc(NC(=O)Cc4ccccc4)cc3C(=O)N([C@H](C)CO)C[C@@H]2C)cc1 | 1% | i | 28µM* | 18%
COc1ccc(C#Cc2c[nH]c(=O)c3cncnc23)cc1OC | 13% | / | / | /
COc1ccc(C(=O)Nc2cccc(OC(=O)c3ccco3)c2)cc1 | 1% | i | i | 18µM*
Cc1cccc(NC2=C(Cl)C(=O)OC2OC(C)C)c1 (configuration not stated) | 1% | i | i | 13µM*
